Sampled rows, rich in hits. Any-hit rate of the full collection: about 8.2%.
KB-3-1 cytotox – qHTS assay for MDR1-selective chemotherapeutics: Primary screen using the parental adenocarcinoma cell KB-3-1. KB-3-1 viability, CellTiter-Glo ATP luminescence, 72 h. Potency, µM (titrated, usually from 46.1 µM), actives largely listed as cytotoxic. 400,000 tested, 1.4% active; also: % is scaled to controls: 0 for no effect and ±100 for the full control effect; nearly all actives have a fitted effect of over 60% in size
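Here the drug-naive KB-3-1 line serves as comparator for MDR sub-line selectivity; cells received compound titrations, 72 h at 37 °C, then CellTiter-Glo readout.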
MCF10A rereplic – A quantitative high throughput screen for small molecules that induce DNA re-replication in MCF 10a normal breast cells; MCF 10A DNA re-replication, Hoechst nuclear intensity, 48 h; Potency, µM (series often up to 46.1 µM), for inactives: top-dose activity, positive = re-replication, actives largely listed as activators; 350,000 tested, 2.9% active; also: % of control where 0% means no effect; nearly all actives have a fitted effect of over 50% in size
KB-V1 MDR tox – qHTS assay for MDR1-selective chemotherapeutics: Primary screen using the drug-selected MDR subline cells KB-V1. KB-V1 MDR cells viability, CellTiter-Glo, 72 h. Potency, µM (titrated, usually from 46.1 µM), usual class: cytotoxic. 400,000 tested, 3.4% active; also: % is scaled to controls: 0 for no effect and ±100 for the full control effect; nearly all actives have a fitted effect of over 60% in size
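KB-V1 MDR subline cells in DMEM (phenol-red free, 10% FBS) exposed to compounds in qHTS concentration series for 72 h at 37 degrees C. Viability read by CellTiter-Glo luminescence; concentration-effect curves fitted after normalization and correction.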
SW480 rereplic – A quantitative high throughput screen for small molecules that induce DNA re-replication in SW480 colon adenocarcinoma cells | SW480 DNA re-replication, Hoechst DNA content imaging, 48 h | Potency, µM (highest dose often 46.1 µM), for inactives: at the highest dose re-replication activation, hits mostly activators | AID 624297, 2012 | 340,000 tested, 1.8% active; also: % of control where 0% means no effect; nearly all actives have a fitted effect of over 55% in size
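Image-based read-out: total Hoechst fluorescence of nuclei (405 nm excitation, 500-530 nm emission), with hits raising the fraction of high-intensity nuclei. SW480 colon cells incubated 48 hr with compounds at 37 C.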
ELG1 repair inh – qHTS screen for small molecules that inhibit ELG1-dependent DNA repair in human embryonic kidney (HEK293T) cells expressing luciferase-tagged ELG1 | AID 504467, 2011 | Potency, µM (doses to about 46.1 µM), for the others: at the highest dose activity change, negative = inhibition, hits mostly inhibitors | HEK293T ELG1-luciferase reporter, luminescence, 16 h; DNA damage induced by 5-fluorouridine | 330,000 tested, 2.3% active; also: % is scaled to controls: 0 for no effect and ±100 for the full control effect; nearly all actives have a fitted effect of over 55% in size
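5-Fluorouridine DNA damage + compound/DMSO, 2,000 cells/well, 16 h, 37 °C/5% CO2. ONE-Glo, 30 min RT, luminescence. Readout = decrease in reporter signal.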
Numbers without * were called inactive; i = inactive; ? = inconclusive; . = no result given; [ ] = another dose, or the depositor's remark. Calls follow the shape of the dose curve; as a rule, active = well fitted curve in the direction sought with a large enough effect; inconclusive = small, poorly fitted or top-dose-only effect, or another doubt; inactive = no such curve, though single readings can be large; an effect the other way counts as inactive or inconclusive. Potency is read from the fitted curve at half-maximal effect.

SMILES | KB-3-1 cytotox | MCF10A rereplic | KB-V1 MDR tox | SW480 rereplic | ELG1 repair inh
CN(C)c1ccc(/C=C/c2ccncc2)cc1 | ? | ? | i | ? | ?
C=CCSSSCC=C | . | -0.2% | . | 5.2% | .
CC(C)CC(c1nnnn1CC1CCCO1)N1CCN(C2CCCC2)CC1 (stereo unspecified) | i | 1.0% | i | -1.1% | 8.8%
CC(C)(C)OC(=O)NCc1ccc(NC(=O)c2nc[nH]c2C(=O)NCCN(CCNC(=O)c2[nH]cnc2C(=O)Nc2ccc(CNC(=O)OC(C)(C)C)cc2)CCNC(=O)c2[nH]cnc2C(=O)Nc2ccc(CNC(=O)OC(C)(C)C)cc2)cc1 | i | -6.0% | i | -1.1% | 7.2%
Cc1cc(NC(=O)CSc2nnc(COc3cccc(C)c3C)n2Cc2ccco2)no1 | i | 0.2% | i | -12.6% | ?
CCCCNC(=O)COC(=O)c1c2c(nc3ccccc13)CCC2 | i | -1.9% | i | -5.2% | ?
Cc1cccc2c(C(=O)N3CCN(c4ccccn4)CC3)cc(-c3cccc(Br)c3)nc12 | ? | -5.5% | ? | 16.4µM* | 14.6µM*
COc1cccc(CNCc2cccn2-c2nnc(N3CCN(c4ccccc4)CC3)s2)c1 | i | . | ? | . | .
CC1(C)C2CCC1(CS(=O)(=O)Nc1ccc(S(=O)(=O)N3CCCCC3)cc1)C(=O)C2 (stereo unspecified) | i | 2.0% | 25.9µM* | ? | -12.3%
O=C(Nc1ccc(Cl)c(Cl)c1)Nc1nnc(CSc2ccccc2)s1 | ? | ? | 14.6µM* | ? | ?
CCOC(=O)c1nn(-c2ccc(F)cc2)cc1O | i | -7.2% | i | 3.4% | ?
Cc1cc(C)c(S(=O)(=O)Nc2ccc(-c3ccc(N4CCCCC4)nn3)cc2)c(C)c1 | i | . | i | . | .
COc1cc(-c2ccc(NC(=O)CN3CCC(C)CC3)c(OC)c2)ccc1NC(=O)CN1CCC(C)CC1 | ? | ? | 16.4µM* | -1.9% | 13.9%
COc1cccc(-c2cnc(C(O)c3ccc(F)c(C)c3)[nH]2)c1 (stereo unspecified) | i | . | i | . | .
CCOCCC(=O)Nc1ccc2c(c1)c(=O)n(C)n2CC=C(C)C | 3.66µM* | . | i | . | .
Cc1cccc(NC(=O)Cn2nnc(C(=O)NCc3cccs3)c2N)c1C | i | 1.2% | i | 1.2% | -5.5%
O=S(=O)(c1ccc(Oc2ncnc3scc(-c4ccccc4)c23)cc1)N1CCOCC1 | ? | 20.6µM* | ? | 10.2% | ?
CCOc1ccc(-c2cc3cc(OC)c(OC)cc3c(C)n2)cc1 | i | -13.8% | i | 1.8% | ?
COc1ccc(OC)c(NC(=O)CSc2nnc(Cc3cccn3C)n2CCc2ccccc2)c1 | i | -4.2% | 7.31µM* | 13.7% | ?
Cc1sc2ncnc(N3CCC(C(=O)Nc4ccccc4C(C)(C)C)CC3)c2c1C | i | 18.0% | ? | ? | 9.2µM*
O=C1c2ccccc2C(=O)c2c1ccc1c(=O)n(C3CCCCC3)[nH]c21 | ? | ? | 10.3µM* | ? | 20.6µM*
O=c1c2cc(N3CCOCC3)ccc2[nH]c(=S)n1Cc1ccccc1Cl | i | 23.1µM* | i | ? | ?
O=C1C(Cc2cccc([N+](=O)[O-])c2)SC(=Nc2ccccc2)N1c1ccccc1 (stereo unspecified) | i | ? | 20.6µM* | 21.5% | -18.7%
CN(CC(=O)Nc1ccc(Cl)c(C(F)(F)F)c1)C(=O)/C=C/c1cccs1 | i | 23.9% | i | -2.3% | -19.1%
C#CCN1Cc2ccccc2Oc2cc(Br)ccc2S1(=O)=O | i | ? | i | -3.4% | -5.5%
SMILES | KB-3-1 cytotox | MCF10A rereplic | KB-V1 MDR tox | SW480 rereplic | ELG1 repair inh
Cc1sc2nc(CN(C(=O)NC3CCCCC3)C3CCCC3)[nH]c(=O)c2c1C | i | -3.4% | ? | -5.0% | 20.6µM*
CCCn1ccc2c(OCC(=O)Nc3ccc(C(F)(F)F)cc3)cccc2c1=O | i | . | i | . | .
Cc1cc(C)n(Cc2ccc(NC(=O)c3ccc(COc4ccccc4Br)cc3)cc2)n1 | 16.4µM* | 51.1% | 2.59µM* | 19.0% | ?
Cc1cc(C)c(S(=O)(=O)NCC(c2ccc(N(C)C)cc2)N2CCc3ccccc32)c(C)c1 (stereo unspecified) | i | . | i | . | .
CCOP(=O)(OCC)c1nc(-c2ccc(Cl)cc2Cl)oc1N1CCCCC1 | i | 16.4µM* | ? | 7.2% | ?
CNc1c(NC(=O)c2ccc(OC)c(OC)c2)c(=O)oc2ccccc12 | i | . | i | . | .
CCOc1cc(CNC(=O)CCCn2c(=O)c3cccn3c3cccnc32)cc(OCC)c1OCC | i | 0.2% | i | -5.5% | 16.4µM*
CCNc1cc(S(=O)(=O)C(F)(F)F)ccc1N | ? | 19.1% | 23.1µM* | 0.6% | -9.7%
COc1c(S(=O)(=O)NCCCn2ccnc2)ccc(Cl)c1Cl | i | 11.6µM* | i | ? | 1.3%
Cc1ccc2c(c1)/C(=N/OS(=O)(=O)c1ccccc1)CCS2 | i | -178.6%[0.0737 µM] | ? | -4.2% | .
CCOC(=O)c1cc2c(=O)n3ccccc3nc2n(CCCOC)c1=NC(=O)C(C)(C)C | ? | ? | i | 18.4µM* | -10.2%
CN(CC(=O)Nc1ccc(Cl)c(C(F)(F)F)c1)C(=O)C1CCC1 | i | 3.6% | i | -94.3% | -1.3%
c1ccc(C(Cc2nc(-c3ccncc3)no2)c2ccccc2)cc1 | 11.6µM* | 3.6% | i | -1.4% | -4.8%
CCN(CC)C(=O)CSc1nnc(-c2cc(-c3ccc(Cl)cc3)nc3ccccc23)o1 | i | 8.8% | i | 0.9% | ?

High-throughput results deposited in PubChem BioAssay by National Center for Advancing Translational Sciences (NCATS).
